# Test results as given in PubChem BioAssay.
# Calls of active or inactive are those of the source. Unless noted, the rule behind the calls is not given here.
# Legend:
# [1] = compound effects on lung adenocarcinoma cell viability – A549, calcein-AM fluorescence, 48 h, basal, profiling panel (AID 1162); conditions: higher = more signal; note: test concentration not given here
# [2] = compound effects on differentiated 3T3-L1 adipocyte viability – cell-based, 3T3-L1 adipocytes, calcein-AM fluorescence, 48 h, basal, profiling panel (AID 1163); conditions: 3T3-L1 adipocytes viability, higher = more signal; note: test concentration not given here
# [3] = compound effects on hepatocellular carcinoma cell viability – HepG2, calcein-AM fluorescence, 48 h, basal, profiling panel (AID 1164); conditions: higher = more signal; note: test concentration not given here
# [4] = compound effects on multiple myeloma cell viability – MM1S, calcein-AM fluorescence, 48 h, basal, profiling panel (AID 1165); conditions: higher = more signal; note: test concentration not given here
# [5] = calcein-AM signal in unstimulated myeloma cells – cell-based, calcein-AM fluorescence, 48 h, PK04 Diversity Set, profiling panel (AID 1166); conditions: RPMI8226 myeloma viability, higher = more signal;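 note: cells grown under basal conditions without added stimulus; test concentration not given here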
# [6] = JC-1 mitochondrial signal, unstimulated HepG2 cells – cell-based, JC-1 fluorescence, 24 h, 100 nL compound, profiling panel (AID 1167); conditions: HepG2 mitochondrial potential, higher = more signal; note: test concentration not given here
# [7] = JC-1 mitochondrial signal, unstimulated adipocytes – cell-based, JC-1 fluorescence, 3T3-L1 adipocytes, 24 h, 100 nL compound, profiling panel (AID 1168); conditions: JC-1 mitochondrial fluorescence, higher = more signal, called active from +8 up or from −8 down; note: test concentration not given here
# [8] = JC-1 mitochondrial signal, unstimulated myeloma cells – cell-based, JC-1 fluorescence, RPMI8226, 24 h, 100 nL compound, profiling panel (AID 1169); conditions: JC-1 mitochondrial potential fluorescence, higher = more signal; note: test concentration not given here
# [9] = JC-1 mitochondrial signal, unstimulated MM1S myeloma – cell-based, JC-1 fluorescence, 24 h, 100 nL compound, profiling panel (AID 1170); conditions: MM1S mitochondrial potential, higher = more signal; note: test concentration not given here
# [10] = resazurin metabolic signal in A549 cells – cell-based, resazurin fluorescence, 24 h, PK04 Diversity Set, profiling panel (AID 1171); conditions: A549 viability, higher = more signal, called active from +8 up or from −8 down; note: test concentration not given here
# [11] = resazurin metabolic signal in HepG2 cells – cell-based, resazurin fluorescence, 24 h, PK04 Diversity Set, profiling panel (AID 1172); conditions: HepG2 viability, higher = more signal; note: test concentration not given here
# [12] = budding yeast growth changes without added modifier – OD600, strain BY4716, 24 h, basal condition, primary screen (AID 1173); conditions: S. cerevisiae BY4716 growth, OD600, 24 h; higher = more signal, called active from +8 up or from −8 down
# [13] = viability profiling in MM1S myeloma cells – cell-based, resazurin fluorescence, basal, 24 h, PK04 Diversity Set, profiling panel (AID 1174); conditions: higher = more signal, called active from +8 up or from −8 down; note: test concentration not given here
# [14] = biological target: Dihydroorotate dehydrogenase (quinone), mitochondrial (Plasmodium falciparum (isolate 3D7)) (UniProt Q08210); experiment: inhibition of P. falciparum DHODH – biochemical, C-terminal His tag, absorbance 600 nm, primary screen (AID 1175); conditions: PfDHODH enzyme, DCIP absorbance 600 nm; higher = more signal, called active from +8 up or from −8 down;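 note: recombinant parasite enzyme with a five histidine tag at its C terminus; test concentration not given here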
# [15] = inhibition of PAO1 biofilm formation – strain PAO1, LB-PBS medium, absorbance 600 nm, primary screen (AID 1176); note: test concentration not given here; conditions: P. aeruginosa PAO1 growth/biofilm, A600, 12 h; higher = more signal
# [16] = growth modulation of vineyard yeast isolate – strain RM11-1a, OD600, basal, 24 h, primary screen (AID 1177);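 note: cultures grown under basal conditions with no added stressor; test concentration not given here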; conditions: S. cerevisiae RM11-1a growth, OD600, 24 h; higher = more signal, called active from +8 up or from −8 down
# [17] = growth of efflux-deficient E. coli DRC39 – strain DRC39, OD650, 24 h, E. coli filamentation inducers, primary screen (AID 1178);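 note: growth measured as culture turbidity by optical density at 650 nm; test concentration not given here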; conditions: E. coli DRC39 acrAB, higher = more signal, called active from +8 up or from −8 down
# [18] = growth of efflux-deficient E. coli DRC39 – strain DRC39, OD650, 48 h, E. coli filamentation inducers, primary screen (AID 1179);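 note: screen aims at cell division blockers that make cells filament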; conditions: E. coli DRC39 delta-acrAB growth, higher = more signal, called active from +8 up or from −8 down
# [19] = viability profiling in RPMI8226 myeloma cells – cell-based, resazurin fluorescence, basal, 24 h, PK04 Diversity Set, profiling panel (AID 1180); conditions: higher = more signal;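 note: RPMI8826 multiple myeloma cell line at 5000 cells per well; test concentration not given here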
# [20] = biological target: E3 ubiquitin-protein ligase XIAP (Homo sapiens) (UniProt P98170); experiment: small molecules binding XIAP protein – biophysical, small-molecule microarray, fluorescence 635 nm, primary screen (AID 1181); conditions: higher = more signal;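 note: score merges 667 nm emission and signal to noise over triplicate slides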
# Chain of E3 ubiquitin-protein ligase XIAP (Homo sapiens) (P98170 whole entry, looked up): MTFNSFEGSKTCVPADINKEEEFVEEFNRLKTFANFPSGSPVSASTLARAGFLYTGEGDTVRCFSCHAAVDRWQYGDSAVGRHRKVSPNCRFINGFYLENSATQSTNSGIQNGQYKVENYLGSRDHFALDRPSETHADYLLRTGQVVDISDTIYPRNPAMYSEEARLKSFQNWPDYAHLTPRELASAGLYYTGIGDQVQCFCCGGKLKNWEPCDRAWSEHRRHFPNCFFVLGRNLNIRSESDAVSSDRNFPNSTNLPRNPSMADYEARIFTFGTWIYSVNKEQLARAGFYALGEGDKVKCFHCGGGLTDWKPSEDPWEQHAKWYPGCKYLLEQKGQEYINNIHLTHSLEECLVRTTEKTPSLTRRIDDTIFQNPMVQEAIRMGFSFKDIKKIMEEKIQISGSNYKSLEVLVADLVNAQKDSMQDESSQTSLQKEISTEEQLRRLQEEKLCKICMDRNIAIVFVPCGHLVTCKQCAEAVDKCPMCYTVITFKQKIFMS
# Chain of Dihydroorotate dehydrogenase (quinone), mitochondrial (Plasmodium falciparum (isolate 3D7)) (Q08210 whole entry, looked up): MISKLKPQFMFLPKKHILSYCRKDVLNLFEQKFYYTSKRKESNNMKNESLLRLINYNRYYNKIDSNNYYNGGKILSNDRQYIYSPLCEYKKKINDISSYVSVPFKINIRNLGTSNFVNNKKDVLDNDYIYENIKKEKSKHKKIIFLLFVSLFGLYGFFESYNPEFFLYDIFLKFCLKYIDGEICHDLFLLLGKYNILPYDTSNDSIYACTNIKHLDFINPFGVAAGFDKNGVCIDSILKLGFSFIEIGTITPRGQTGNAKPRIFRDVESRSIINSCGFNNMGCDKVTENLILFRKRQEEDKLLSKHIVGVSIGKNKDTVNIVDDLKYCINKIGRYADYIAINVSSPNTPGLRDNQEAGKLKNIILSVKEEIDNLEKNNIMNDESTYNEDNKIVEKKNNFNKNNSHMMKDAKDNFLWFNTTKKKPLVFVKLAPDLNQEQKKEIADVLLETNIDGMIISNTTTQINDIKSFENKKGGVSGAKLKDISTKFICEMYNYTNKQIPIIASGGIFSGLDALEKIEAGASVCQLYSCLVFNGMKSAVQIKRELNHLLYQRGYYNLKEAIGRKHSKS
SMILES,z-score [1],z-score [2],z-score [3],z-score [4],z-score [5],z-score [6],z-score [7],z-score [8],z-score [9],z-score [10],z-score [11],z-score [12],z-score [13],composite z-score [14],z-score [15],z-score [16],z-score [17],z-score [18],z-score [19],composite z-score [20]
O=C(NC1CC1)[C@@H]1c2ccccc2C(=O)N(CC23CC4CC(CC(C4)C2)C3)[C@H]1c1ccc(CO)cc1,0.554,0.875,0.232,0.0732,0.202,1.49,0.397 (inactive),0.555,-0.467,1.5 (inactive),0.658,-0.498 (inactive),0.74 (inactive),-0.329 (inactive),0.338 (inactive),0.123 (inactive),-0.0508 (inactive),-0.428 (inactive),1.07,0.141
CCOC(=O)C[C@H]1[C@H](OC(=O)c2ccccc2-c2ccccc2)[C@@H](NC(=O)C2CCCCC2)c2cc(OCCCO)ccc2N1C(=O)c1ccc2ccccc2n1,0.448,-0.87,0.581,-0.742,-1.3,-0.28,1.19 (inactive),-0.21,-0.621,-0.417 (inactive),-0.872,0.818 (inactive),-0.0667 (inactive),0.338 (inactive),-0.177 (inactive),0.743 (inactive),-0.53 (inactive),-0.12 (inactive),0.131,-0.0351
COC(=O)C(CC#Cc1ccc2c(c1)[C@]1(C(=O)N2)[C@H](c2ccc(OCCO)cc2)N2[C@H](c3ccccc3)[C@H](c3ccccc3)OC(=O)[C@H]2[C@@H]1C(=O)N1CCCCCCC1)C(=O)OC,0.996,0.915,0.846,0.491,-1.88,-0.386,-1.82 (inactive),-1.08,-1.36,-0.387 (inactive),-0.198,1.12 (inactive),-0.223 (inactive),0.365 (inactive),2.9 (inactive),1.3 (inactive),-0.8 (inactive),0.136 (inactive),-1.02,0.997
CCN(CC)c1ccc(N2CC=CC34O[C@@H]5C=CCCOC(=O)C5[C@H]3C(=O)N(C(C)CO)[C@@H]4C2=O)cc1 (stereo not given in full),-0.0735,-0.456,0.316,0.241,0.333,0.408,0.0389 (inactive),-0.487,0.0276,0.586 (inactive),0.452,-0.315 (inactive),0.172 (inactive),-0.0558 (inactive),0.398 (inactive),0.126 (inactive),-0.491 (inactive),-0.693 (inactive),0.399,0.741
O=C1O[C@H](c2ccccc2)[C@H](c2ccccc2)N2[C@H]1[C@@H](C(=O)O)[C@]1(C(=O)Nc3ccc(C#CCCO)cc31)[C@H]2c1ccc(OCCO)cc1,0.616,1,0.461,-0.963,0.926,-0.76,-0.138 (inactive),0.489,0.492,0.367 (inactive),0.174,-0.829 (inactive),0.686 (inactive),-1.01 (inactive),0.967 (inactive),0.159 (inactive),0.312 (inactive),0.471 (inactive),0.68,-0.177
C=C(COC)C(=O)CC[C@@H](OC(=O)c1ccccc1-c1ccccc1C(=O)O)c1ccc(OCCO)cc1,-0.25,1.27,-0.354,-3.06,-0.414,-1.05,-0.144 (inactive),-0.163,0.0435,-0.205 (inactive),-0.425,-0.528 (inactive),-0.105 (inactive),-1.09 (inactive),0.449 (inactive),-0.426 (inactive),-0.699 (inactive),-0.708 (inactive),-0.492,0.165
COc1ccc([Si](C)(C)[C@@H]2[C@@H](CC(=O)N(CCO)Cc3ccccc3)O[C@]3(C(=O)N(Cc4ccc(N5C(=O)c6cccc7cccc5c67)cc4)c4ccccc43)[C@H]2C)cc1,-0.538,0.427,-1.43,-1.82,-3.52,-0.038,0.161 (inactive),-1.02,-1.18,-1.51 (inactive),-1.17,1.21 (inactive),-1.48 (inactive),-0.992 (inactive),1.56 (inactive),2.5 (inactive),0.302 (inactive),-0.22 (inactive),-1.85,0.237
COCCOC(=O)N1C(=O)[C@@]2(c3cc(C#CCC(C(=O)OC)C(=O)OC)ccc31)[C@H](C(=O)Nc1nc3ccccc3s1)[C@H]1C(=O)O[C@H](c3ccccc3)[C@H](c3ccccc3)N1[C@@H]2c1ccc(O)cc1,-0.857,0.401,-0.277,0.0422,-0.23,-2.45,-2.24 (inactive),0.467,0.258,0.677 (inactive),-0.218,0.945 (inactive),-0.0585 (inactive),0.863 (inactive),0.678 (inactive),0.404 (inactive),0.378 (inactive),-0.186 (inactive),-0.577,0.286
CCOC(=O)C1=CC[C@@H](c2ccc(OC)cc2)N(S(=O)(=O)c2ccc(C)cc2)[C@H]1CC,0.33,0.815,0.945,-1.25,-1.45,5.4,1.53 (inactive),-0.301,-1.99,0.198 (inactive),0.0292,-1.82 (inactive),-0.289 (inactive),-1.04 (inactive),0.505 (inactive),-0.0802 (inactive),0.608 (inactive),1.87 (inactive),-0.793,-0.321
